Screening data: PubChem, National Center for Advancing Translational Sciences (NCATS)
TDP1 inh: TDP1 (human) enzyme inhibition | Q9NUW8 | recombinant TDP1, AlphaScreen DNA substrate cleavage | Potency, µM (top dose mostly 130 µM), most hits filed as inhibitors | 350,000 tested, 0.28% active | AID 485290; further: nearly all actives have a fitted effect of over 40% in size
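Signal: AlphaScreen proximity between streptavidin donor and anti-FITC acceptor beads on intact substrate. Reaction: Tdp1 1 nM, substrate 15 nM final, 5 min RT after 15 min compound preincubation.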
ClpP mod: qHTS Assay for Activators of ClpP; AID 651965, 2013; 340,000 tested, 1.9% active; Potency, µM (titrated, usually from 57.5 µM); purified B. subtilis ClpP, FRET peptide cleavage, 20 min; ATP-dependent Clp protease proteolytic subunit (Bacillus subtilis (strain 168)), P80244; active means well fitted falling curve with a large enough effect; inconclusive means small, poorly fitted or top-dose-only effect; inactive means no such curve, though single readings can be large or run the other way; further: the source files actives as falling curves though it sought activators and does not explain the sign; nearly all actives have a fitted effect of over 65% in size
Target sequence (P80244 whole entry, looked up): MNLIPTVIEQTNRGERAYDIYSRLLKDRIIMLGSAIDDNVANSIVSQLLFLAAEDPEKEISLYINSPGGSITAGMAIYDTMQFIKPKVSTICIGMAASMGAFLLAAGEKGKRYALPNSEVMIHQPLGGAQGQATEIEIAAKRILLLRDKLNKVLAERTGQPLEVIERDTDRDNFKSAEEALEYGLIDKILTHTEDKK
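ClpP 10 microg/mL final, pH 8 Tris/KCl buffer with BSA, glycerol, Tween-20; compound pinned in; FRET-FV substrate; RT 20 min; Ex320/Em430; ΔFRET vs ADEP 5.8 microM, DMSO, no enzyme.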
DT40 TDP1 CPT: DT40-hTDP1 cell growth loss with CPT; chicken DT40 Tdp1-/-;hTDP1 cells + 20 nM CPT, ATP luminescence, 48 h; Potency, µM (top dose mostly 46.2 µM), usual class: inhibitors; 420,000 tested, 12% active; AID 686979; further: nearly all actives have a fitted effect of over 55% in size
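Cell growth measured by CellTiter-Glo luminescence after a minimum 48 h, 37 C compound exposure with 20 nM CPT in Tdp1-knockout DT40 cells stably expressing hTDP1, seeded 400/well; qHTS titration format.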
TDP1 cell noCPT: qHTS for Inhibitors of human tyrosyl-DNA phosphodiesterase 1 (TDP1): qHTS in cells in absence of CPT. DT40 Tdp1-/- hTDP1 cells, no CPT, ATP luminescence, 48 h. Potency, µM (series often up to 46.2 µM), hits mostly inhibitors. 420,000 tested, 15% active; further: nearly all actives have a fitted effect of over 55% in size
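Growth of hTDP1-complemented DT40 Tdp1-knockout cells is measured by ATP luminescence after at least 48 hr compound exposure at 37 °C, with DMSO substituting for the 20 nM CPT used in the parallel screen.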
Hits are given with their value; [ ] = another dose, or the depositor's remark. This is a sample that favours compounds with a hit; in the whole collection about 17% have one here. Unless noted, the call rests on the fitted dose curve; in most records, active means well fitted curve in the direction sought with a large enough effect; inconclusive means small, poorly fitted or top-dose-only effect, or another doubt; inactive means no such curve, though single readings can be large; an effect the other way counts as inactive or inconclusive.

CC(=O)c1cccc(NC(=O)COc2ccccc2C(=O)c2cc(C#N)c(=O)n(C3CCCCC3)c2)c1 was read as TDP1 inh inactive, ClpP mod inactive, DT40 TDP1 CPT inconclusive and TDP1 cell noCPT 12µM.
For COC(=O)c1ccc(Cl)cc1NC(=O)N(Cc1ccc(OC)cc1)C1CCN(C(C)=O)CC1 the results were TDP1 inh inactive, ClpP mod inactive, DT40 TDP1 CPT inconclusive and TDP1 cell noCPT 7.31µM.
`COc1ccc(NC(=O)c2nc[nH]c2C(=O)N(C)Cc2ccccc2)cc1` gave TDP1 inh inactive, ClpP mod inactive, DT40 TDP1 CPT 23µM and TDP1 cell noCPT inconclusive.
O=C(Nc1ccc(F)cc1F)c1c2c(nc3ccccc13)C(=O)N(C1CCCCC1)C2 was read as TDP1 inh inactive, ClpP mod inactive, DT40 TDP1 CPT inconclusive and TDP1 cell noCPT inconclusive.
Cc1cc(NC(=O)CC#N)n(-c2nc3ccccc3[nH]2)n1 was read as TDP1 inh inactive, ClpP mod inactive, DT40 TDP1 CPT inconclusive and TDP1 cell noCPT inconclusive.
For COc1ccc(-c2nc3ccc(C)cn3c2Cc2ccsc2)cc1OC the results were ClpP mod inactive, DT40 TDP1 CPT 8.2µM and TDP1 cell noCPT 7.3µM.
`COc1ccc(C)cc1NC(=O)c1cc(S(=O)(=O)N2CCC3(CC2)OCCO3)ccc1F` gave TDP1 inh inactive, ClpP mod inactive, DT40 TDP1 CPT inactive and TDP1 cell noCPT inactive.
CCSCCOC(=O)C1=C(C)N(C)C(=O)NC1c1ccc2c(c1)OCO2 (centres undefined) was read as ClpP mod inactive, DT40 TDP1 CPT inactive and TDP1 cell noCPT inactive.
`COc1ccccc1N1C(=O)c2cccc3c(Cl)ccc(c23)C1=O` gave ClpP mod inactive, DT40 TDP1 CPT inconclusive and TDP1 cell noCPT 13µM.
CCN(C(=O)COC(=O)CCOc1ccc(C(C)(C)C)cc1)c1c(N)n(Cc2ccccc2)c(=O)[nH]c1=O was read as ClpP mod inactive, DT40 TDP1 CPT 11.6µM and TDP1 cell noCPT 3.66µM.
COc1ccc(NC(=O)c2c(NCc3cccc(OC)c3)sc3c2CCCC3)cc1 was read as TDP1 inh inactive, ClpP mod inactive, DT40 TDP1 CPT inconclusive and TDP1 cell noCPT 23µM.
`COc1ccc(CNC(=O)c2oc3c(c2C)-c2nn(Cc4ccc(Cl)cc4)cc2CC3)cc1` gave TDP1 inh inactive, ClpP mod inconclusive, DT40 TDP1 CPT inconclusive and TDP1 cell noCPT 23µM.
C=CCNc1nc2cc(-c3ccc(C(=O)N4CCOCC4)cc3)sc2c(=O)n1C was read as ClpP mod inactive, DT40 TDP1 CPT 16.4µM and TDP1 cell noCPT inconclusive.
Screening COC(=O)c1ccc2c(=O)n(CCCCCC(=O)N3CCN(c4cccc(C)c4C)CC3)c(=O)[nH]c2c1 returned TDP1 inh inactive, ClpP mod inactive, DT40 TDP1 CPT inconclusive and TDP1 cell noCPT inconclusive.
`C=CC[C@H](CC(=O)N[C@H](CO)Cc1ccccc1)C(=O)N[C@@H](COC(=O)[C@H](CC=C)CC(=O)OC(C)(C)C)Cc1c[nH]c2ccccc12` gave TDP1 inh inactive, ClpP mod inactive, DT40 TDP1 CPT 21µM and TDP1 cell noCPT 23µM.
CN(c1ccc(C(=O)NCCSCc2ccc(Cl)cc2)cc1)S(=O)(=O)c1ccccc1 was read as TDP1 inh inactive, ClpP mod 28µM, DT40 TDP1 CPT 16µM and TDP1 cell noCPT 16µM.
`CCn1c(=O)c2c(nc3n2CCN3c2ccc(OC)cc2)n(C)c1=O` gave TDP1 inh inactive, ClpP mod inactive, DT40 TDP1 CPT inconclusive and TDP1 cell noCPT inactive.
`Cc1cc(C)nc(NC(=NCCc2c[nH]c3ccccc23)NC(=O)Nc2ccc(Cl)c(Cl)c2)n1` gave TDP1 inh inactive, ClpP mod inactive, DT40 TDP1 CPT 14.6µM and TDP1 cell noCPT 13µM.
CCOc1ccc(CNC(=O)c2ccc3c(c2)N(CC)CCS3)cc1 was read as TDP1 inh inactive, ClpP mod inactive, DT40 TDP1 CPT inconclusive and TDP1 cell noCPT inconclusive.
For COc1ccc(N2CCN(CCC(=O)c3ccc4ccccc4c3)CC2)cc1 the results were ClpP mod inactive, DT40 TDP1 CPT 18µM and TDP1 cell noCPT 15µM.
`O=C(NCCCN1CCOCC1)c1onc(CSc2ccc(F)c(F)c2)c1C(=O)NCCCN1CCOCC1` gave ClpP mod inactive, DT40 TDP1 CPT inactive and TDP1 cell noCPT inactive.
Cc1ccc2nc(SCC(=O)N(CC(C)C)c3c(N)n(Cc4ccccc4)c(=O)[nH]c3=O)[nH]c2c1 was read as TDP1 inh inactive, ClpP mod inactive, DT40 TDP1 CPT inconclusive and TDP1 cell noCPT inactive.
`COc1ccc(C)cc1NC(=O)c1c2c(nc3ccccc13)C(=O)N(C1CCCCC1)C2` gave TDP1 inh inactive, ClpP mod inactive, DT40 TDP1 CPT 16µM and TDP1 cell noCPT 3.7µM.
`COc1ccc(-c2csc(N(Cc3ccco3)C(=O)c3cccs3)n2)cc1` gave TDP1 inh inactive, ClpP mod inactive, DT40 TDP1 CPT inconclusive and TDP1 cell noCPT inconclusive.
COc1ccc(C2=CC(=O)CC(c3ccc(OC)cc3)C2)cc1 (centres undefined) was read as TDP1 inh inactive, DT40 TDP1 CPT inactive and TDP1 cell noCPT inconclusive.
`O=C(/C=C/c1ccccc1Cl)N1CCCN(C(=O)/C=C/c2ccccc2Cl)CC1` gave TDP1 inh inactive, ClpP mod inactive, DT40 TDP1 CPT 18.4µM and TDP1 cell noCPT 20.6µM.
`COc1cc2c(cc1OC)CN(C(=O)/C=C/c1cccs1)CC2` gave TDP1 inh inactive, ClpP mod inactive, DT40 TDP1 CPT 1.46µM and TDP1 cell noCPT 1.03µM.
CCOC(=O)Cn1cc(/C=C/[N+](=O)[O-])c2ccccc21 was read as TDP1 inh inactive, ClpP mod inactive, DT40 TDP1 CPT 15µM and TDP1 cell noCPT 23µM.
CC(=O)c1ccc(N2CCN(C(=O)CCCCn3c(=O)[nH]c4ccsc4c3=O)CC2)cc1 was read as TDP1 inh inactive, ClpP mod inactive, DT40 TDP1 CPT 13µM and TDP1 cell noCPT 23µM.
For N/C(=N\C(=S)Nc1ccccc1)c1ccccc1 the results were DT40 TDP1 CPT inconclusive and TDP1 cell noCPT 16µM.
`Cc1ccccc1C(=O)NCCCNC(=O)c1ccccc1C` gave DT40 TDP1 CPT inactive and TDP1 cell noCPT inactive.
For COc1cc(CNC(=O)c2ccc3nc(Cc4ccccc4)oc3c2)cc(OC)c1OC the results were TDP1 inh inactive, ClpP mod inactive, DT40 TDP1 CPT 6.51µM and TDP1 cell noCPT 2.59µM.
CN(CC(=O)Nc1cccc(F)c1)C(=O)CN1C(=O)NC2(CCCCC2)C1=O was read as DT40 TDP1 CPT inconclusive and TDP1 cell noCPT 21µM.
For COc1cccc(N2CCN(C(=O)C3CCN(S(=O)(=O)c4c(C)noc4/C=C/c4ccccc4F)CC3)CC2)c1 the results were TDP1 inh inactive, ClpP mod inactive, DT40 TDP1 CPT inconclusive and TDP1 cell noCPT inconclusive.
`COc1ccc(-c2cc(C(=O)OCC(=O)c3ccc(C)cc3)c3cccc(Cl)c3n2)cc1` gave ClpP mod inactive, DT40 TDP1 CPT inconclusive and TDP1 cell noCPT inconclusive.
Screening CC(C)(C)c1ccc(C(=O)Cn2cnnc2C#N)cc1 returned DT40 TDP1 CPT 21µM and TDP1 cell noCPT 16µM.
